14 compounds from PubChem BioAssay (NCATS) can be followed below.

In one test the test system is HEK293. The test is described as follows: Cytotoxic Profiling of Annotated Libraries Using Quantitative High-Throughput Screening (AID 1296008). As to conditions: Five cell lines viability, CellTiter-Glo ATP luminescence, 48-72 h; max response: hits give low values. In a few lines:
(§1)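 Cytotoxicity was measured as CellTiter-Glo ATP luminescence, read after 10 min at room temperature. Compound treatment of the cells lasted 48 or 72 hr at 37 degrees Celsius in a qHTS format.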

Test [1] concerns HaCat. Described as above. Conditions: Five cell lines viability, CellTiter-Glo ATP luminescence, 48-72 h; max response: hits give low values. In outline:
as §1

For another test, the system named is KB-3-1. Described as above. As to conditions: Five cell lines viability, CellTiter-Glo ATP luminescence, 48-72 h; max response: hits give low values. In a few lines:
as §1

The subject of a further test is NIH3T3. Described as above. Conditions: Five cell lines viability, CellTiter-Glo ATP luminescence, 48-72 h; max response: hits give low values. In outline: as §1
Test [2] has as its system HACAT. The test is described as follows: qHTS assay to identify novel small-molecules to repurpose for Merkel cell carcinoma treatment (AID 1296009). As to conditions: MCC and control cell lines, CellTiter-Glo viability, 72 h; at 44.8 µM (top of the series) unless noted. In a few lines: (§2)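 72 hr, 37 degree celsius; NPC 8-pt / MIPE 11-pt dose response; compound pinned in DMSO; CellTiter-Glo, 10 min RT, luminescence; normalized to no-cell and DMSO controls.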

A further test concerns MCC-13. The test is described as above. Conditions: MCC and control cell lines, CellTiter-Glo viability, 72 h; series mostly up to 46 µM. In outline: as §2
For a further test, the system named is MKL-1. Described as above. Conditions: MCC and control cell lines, CellTiter-Glo viability, 72 h; series mostly up to 46 µM. In outline:
as §2

A further test relates to MKL-2. The test is described as above. As to conditions: MCC and control cell lines, CellTiter-Glo viability, 72 h; series mostly up to 46 µM. In outline: as §2
A further test has as its system MCC-26. The test is described as above. Conditions: MCC and control cell lines, CellTiter-Glo viability, 72 h; series mostly up to 46 µM. In a few lines: as §2
For the next test, the system named is HEK293T. The test is described as above. As to conditions: MCC and control cell lines, CellTiter-Glo viability, 72 h; at 44.8 µM (top of the series). In outline: as §2

Values joined by “and” are separate entries in the source; they are usually repeats but may differ in a detail not shown here. Equal values may be shown once. Inconclusive results are not listed. Values without a mark were called inactive. Active and inactive are the calls of the source. Calls come from the whole dose curve; as a rule, active = well fitted inhibition curve with a large enough effect; inconclusive = small, poorly fitted or top-dose-only effect; inactive = flat fitted curve, though single readings scatter.
% is set by controls: 0 for no effect and ±100 for the full control effect; potency is the fitted concentration of half-maximal effect.
Note: nearly all actives have a fitted effect of over 60% in size.

As for `CCC(C)n1ncn(-c2ccc(N3CCN(c4ccc(OC[C@H]5CO[C@](Cn6cncn6)(c6ccc(Cl)cc6Cl)O5)cc4)CC3)cc2)c1=O` (stereo partly drawn), the Potency in the test on HEK293 is 2.82 µM (active). In addition, the max response in the test on HaCat [1] was 1.24%; in the test with KB-3-1, -3.28% and -9.44% and -24.5%; in the test with NIH3T3, -7.51%. In addition, the result in the test with HaCat [1] and in the test on HACAT [2] was inactive. In addition, the Potency entry in the test with MCC-13, in the test on MKL-1 and with MKL-2 was “inactive” in each case.
`CC(C)(Sc1ccc(CCN(CCCCC2CCCCC2)C(=O)NC2CCCCC2)cc1)C(=O)O`: the max response in the test with HEK293 is 4.49%; with HaCat [1], -19.6% and 1.18%; in the test with KB-3-1, 5.99%; in the test with NIH3T3, -1.54% and 3.22%. Moreover, the compound was called inactive in the test with KB-3-1. In addition, the Potency entry in the test with MCC-13 is “inactive”.
With `Cc1cc(C=c2sc3nc4ccccc4n3c2=O)c(C)n1-c1ccccc1`, the max response in the test with HEK293 was -0.0904%; with KB-3-1, 1.4%; in the test on NIH3T3, -1.17%. Moreover, the compound was called inactive in the test with HaCat [1] and in the test with HACAT [2]. Moreover, the Potency entry with MCC-13, in the test with MCC-26, with MKL-1 and in the test with MKL-2 was “inactive” throughout.
As for `CCOc1cc(C(=O)Nc2ccc(Cl)c(-c3nc4ccccc4[nH]3)c2)cc(OCC)c1OCC`, the Potency in the test on HEK293 was 16.6 µM (active). The max response was 1.32% and 3.52% in the test with HaCat [1]; -16% and -9.64% in the test on KB-3-1; -3.49% with NIH3T3. In addition, in the test with NIH3T3, the compound was called inactive. Also, the Potency result with MCC-13, in the test with MCC-26 and with MKL-1 was “inactive” each time.
`CCC(=O)N[C@H]1CC[C@H](C(=O)N(C)c2ccc(-c3nc4ccccc4o3)cc2)C1`: the Potency in the test on HEK293 is 20.9 µM (active). Further, the result with HaCat [1] and in the test with HACAT [2] was inactive. Also, the figures for the max response in the test with KB-3-1 and in the test with NIH3T3 were -16.3% and -2.14%, respectively. In addition, the Potency entry in the test on MCC-13, in the test on MCC-26 and in the test with MKL-1 was “inactive” throughout.
For `Clc1cccc(Cl)c1NC1=NCCN1`, the max response in the test on HEK293 is -3.7% and -4.57%. Further, the result with HaCat [1], in the test on KB-3-1, with NIH3T3 and in the test with HACAT [2] was inactive. The Potency result in the test on MCC-13, in the test on MCC-26, in the test on MKL-1 and in the test on MKL-2 was “inactive” in each case.
On to `CCN(CC)CCCC(C)Nc1nc(C)cc(Nc2ccc3nc(C)cc(N)c3c2)n1` (stereo not drawn), for which, in the test on HEK293, the max response was -11.7%. Moreover, the call with HaCat [1], with KB-3-1, in the test with NIH3T3 and in the test on HACAT [2] was inactive. The Potency result with MCC-13, in the test with MCC-26, with MKL-1 and with MKL-2 was “inactive” in each case.
As for `CCCc1nn(C)c2c(=O)[nH]c(-c3cc(S(=O)(=O)N4CCN(C)CC4)ccc3OCC)nc12`, the Potency in the test on HEK293 was 18.7 µM (active). Besides, the max response in the test with HaCat [1] was -6.49% and -10.8%; with KB-3-1, 4.32%; with NIH3T3, -19.3% and 3.51%. In the test on KB-3-1, the outcome was inactive. Also, the Potency result with MCC-13, in the test with MCC-26, in the test with MKL-1 and with MKL-2 was “inactive” throughout.
Take `NNCCc1ccccc1`: the max response is -15.3% in the test with HEK293; -0.0842% and -11.1% with HaCat [1]; -10.1% and -6.14% in the test with KB-3-1; 1.01% in the test on NIH3T3. Further, the Potency result in the test with MCC-13, in the test on MCC-26, with MKL-1 and in the test with MKL-2 was “inactive” each time.
Regarding `Cc1n[nH]c(C)c1Cc1sc2c(c1C(=O)N1C[C@H](O)CO1)c(=O)n(C)c(=O)n2CC(C)C`, in the test with HEK293, the Potency is 0.184 µM (active). Moreover, the max response in the test with HaCat [1] was -3.78% and -14.4%. The call in the test on KB-3-1 was inactive. Moreover, the Potency entry in the test on MCC-13, in the test with MCC-26, in the test with MKL-1 and in the test on MKL-2 was “inactive” throughout.
Turning to `Cc1cccc(-c2[nH]c(C(C)(C)C)nc2-c2ccc3nccnc3c2)n1`, the Potency was 3.72 µM (active) in the test on HEK293, 14.8 µM (active) in the test with KB-3-1 and 2.64 µM (active) in the test with MKL-1. The compound was called inactive with HaCat [1] and in the test on HACAT [2]. Further, the Potency entry with MCC-13 was “inactive”.
For the compound `CC(C)(N)C(=O)N[C@H](COCc1ccccc1)C(=O)N1CCC2(CC1)CN(S(C)(=O)=O)c1ccccc12`, in the test on HEK293, the Potency was 23.5 µM (active). Also, the max response with HaCat [1] is -12.2% and 3.47%; in the test with KB-3-1 it was -17.9% and 1.97%; in the test with NIH3T3 it was -13.8%. Moreover, the Potency result in the test on MCC-13, in the test with MCC-26, in the test on MKL-1 and in the test on MKL-2 was “inactive” throughout.
In the case of `CC[C@H](Nc1ncnc2nc[nH]c12)c1nc2cccc(F)c2c(=O)n1-c1ccccc1`, the Potency in the test on HEK293 was 23.5 µM (active); with HaCat [1] it was 13.2 µM (active). In the test on KB-3-1, the compound was called inactive. Also, the max response with NIH3T3 was -27.5%. For the same compound, the Potency entry in the test on MCC-13 and in the test on MKL-1 was “inactive” in each case.
Consider `O=C(NOC[C@H](O)CO)c1ccc(F)c(F)c1Nc1ccc(I)cc1F`, for which the outcome in the test on HEK293 and in the test on HEK293T was inactive. Moreover, the Potency was 8.33 µM (active) and 23.1 nM (active) with HaCat [1]; 6.51 µM (active) with NIH3T3. In the test with KB-3-1, the max response is 4.78% and 5.99%. Further, the Potency result in the test on MCC-26 is “inactive”.
